± gives the standard deviation. The full ranking holds about 6,200 sequences; the median of “pre-steady-state target cleavage rate” is about 0.29, and the highest 2% start at about 2. Many of the other results were omitted from the sample, so the highest values are more common in it than they were.
These sequences were tested on MIWI (PIWIL1) piRISC loaded with piRNA #1 (30 nt) (assay: pre-steady-state target cleavage rate (min^-1); MIWI and MILI are mouse PIWI proteins and EfPiwi is from a freshwater sponge; tags in brackets are library labels; higher = faster piRNA-guided slicing of the target). Settings: guide: piRNA #1 5'p-UGAGGUAGUAGGUUGUAUAGUAUCCAGAGG; auxiliary factor: 500 nM mouse GTSF1.
Experimental: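 Cleave-'n-Seq: a library of target RNAs (target site embedded in constant flanks, ACAGCATTCCGCGTTAGTGATATCCG... 5' flank; DNA-blocked outside the site) at 0.1 nM was incubated with 1 nM active mouse MILI or MIWI piRISC (synthetic 5'-monophosphorylated piRNA guide) with or without 500 nM mouse GTSF1 at 33 °C for 1 min to 16 h. Uncleaved targets were sequenced and normalised to non-target controls, and the pooled three trials were fitted to a burst-and-steady-state model to give the pre-steady-state cleavage rate (min^-1; k3 is constrained to at most 1e-4). Sequence is the target site only; target names encode pairing extent (gX:gY) and contiguous / 1-mismatch / 2-mismatch / bulge geometry. Fits with R² ≤ 0 are excluded.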
In the case of CCUCUGGUUACUAAACAACCUACUACCUCA, the “pre-steady-state target cleavage rate” value is reported as 2.34 ± 0.16.
GGAGUGGAUUCAAUACAACCUACUACCUCA was tested, and the “pre-steady-state target cleavage rate” value was 1.02 ± 0.071.
CCCUGGAUACUAUACAACCUACUACCUCA was tested, and the “pre-steady-state target cleavage rate” value was 2.52 ± 0.18.
With GGACUGGAUACAAUACAAGCUACUACCUCA the “pre-steady-state target cleavage rate” value was 0.683 ± 0.041.
In the case of CCUCUUGAUACUAUACAACCUACUACCUCA, the “pre-steady-state target cleavage rate” value is reported as 2.33 ± 0.14.
GCUCAUGGAUACUAUACAACCUACUACCUCA was tested, and the “pre-steady-state target cleavage rate” value was 1.98 ± 0.1.
For CCUCGGGAUACUAUACAACCUACUACCUCA, the “pre-steady-state target cleavage rate” value was 2.3 ± 0.16.
In the case of GGAGAGGAAACAAUACAACCUACUACCUCA, the “pre-steady-state target cleavage rate” value is reported as 0.95 ± 0.079.
For GGAGACCAUACUAUACAACCUACUACCUUCA, the “pre-steady-state target cleavage rate” value was 1.59 ± 0.1.
In the case of GCUCUGGAUAGUAUACAACCUACUACCUGA, the “pre-steady-state target cleavage rate” value is reported as 0.324 ± 0.045.
With GCUCUGGAUAUAUACAACCUACUACCUCA the “pre-steady-state target cleavage rate” value was 1.62 ± 0.086.
GGACUGGAUUCUAUACAACCUACUACCUCA was tested, and the “pre-steady-state target cleavage rate” value was 1.63 ± 0.11.
For GGACUGGAUAGUAUACAACCUUCUACCUCA, the “pre-steady-state target cleavage rate” value was 0.575 ± 0.045.
With GGAGUGGAUACUAUCAACCUACUACCUCA the “pre-steady-state target cleavage rate” value was 1.58 ± 0.11.
In the case of GGAGAGGAUUCUAUACAACCUACUACCACA, the “pre-steady-state target cleavage rate” value is reported as 0.665 ± 0.047.
For CCUCUGGAUACUAUACAACCUACUACCUAA, the “pre-steady-state target cleavage rate” value was 1.9 ± 0.1.
In the case of GCUCUGCAUACUAUACAACCUACAACCUCA, the “pre-steady-state target cleavage rate” value is reported as 1.37 ± 0.12.
With CCUCUGGAUACUAUUACAACCUACUACCUCA the “pre-steady-state target cleavage rate” value was 1.82 ± 0.12.
With GCUCUGGAUACUAAAGAACCUACUACCUCA the “pre-steady-state target cleavage rate” value was 1.17 ± 0.087.
For CCUCAUGGAUACUAUACAACCUACUACCUCA, the “pre-steady-state target cleavage rate” value was 2.31 ± 0.13.
GGAGUGGAGACUAUACAACCUACUACCUCA was tested, and the “pre-steady-state target cleavage rate” value was 1.65 ± 0.099.
With GGAGACCUAACUAAACAACCUACUAGCUCA the “pre-steady-state target cleavage rate” value was 0.0502 ± 0.019.
For CCUCUCGGAUACUAUACAACCUACUACCUCA, the “pre-steady-state target cleavage rate” value was 2.06 ± 0.15.
With GGAGACCUAUCUAUACAACCUACUAGCUCA the “pre-steady-state target cleavage rate” value was 0.517 ± 0.046.
For GGAGACCUAUCUAUACAACCUACUACCUUA, the “pre-steady-state target cleavage rate” value was 0.905 ± 0.069.
For GGAGACCAUACUAUACAUCCUAGUACCUCA, the “pre-steady-state target cleavage rate” value was 0.343 ± 0.029.
With GCAGUGGAUACUAUACAACCUACUACCUCA the “pre-steady-state target cleavage rate” value was 1.85 ± 0.095.
With GGAGACCAUACUUUACAACCUACUACCUCA the “pre-steady-state target cleavage rate” value was 1.3 ± 0.087.
In the case of CCUCUGGAAACUAUACAACCUACUACCACA, the “pre-steady-state target cleavage rate” value is reported as 2.19 ± 0.26.
For GGUCUGGAUACUAUACAACUUACUACCUCA, the “pre-steady-state target cleavage rate” value was 0.481 ± 0.028.
GGAGUGGAUACUAUACUACCUAGUACCUCA was tested, and the “pre-steady-state target cleavage rate” value was 0.283 ± 0.04.
For GGUGACGAUACUAUACAACCUACUACCUCA, the “pre-steady-state target cleavage rate” value was 1.82 ± 0.098.
In the case of CCUCUGGAUACUAAACAACCUACUACGUCA, the “pre-steady-state target cleavage rate” value is reported as 1.49 ± 0.087.
With GCAUCUGGAUACUAUACAACCUACUACCUCA the “pre-steady-state target cleavage rate” value was 1.82 ± 0.087.
With GGAGACGAUACUAUACAGCCUACUACCUCA the “pre-steady-state target cleavage rate” value was 0.668 ± 0.028.
In the case of CCUCUGGAUACUAUACUACCUACAACCUCA, the “pre-steady-state target cleavage rate” value is reported as 1.08 ± 0.098.
In the case of GCUCUCGAUACUAUACAACCUACUACGUCA, the “pre-steady-state target cleavage rate” value is reported as 1.24 ± 0.079.
GGACUCCAUACUAUACAACCUACUACCUCA was tested, and the “pre-steady-state target cleavage rate” value was 1.67 ± 0.11.
With GCUUCUGGAUACUAUACAACCUACUACCUCA the “pre-steady-state target cleavage rate” value was 1.94 ± 0.091.
For CCUCUGCAUUCUAUACAACCUACUACCUCA, the “pre-steady-state target cleavage rate” value was 2.13 ± 0.13.
CCUCUGGAUACUAUACAACCUACUACACUCA was tested, and the “pre-steady-state target cleavage rate” value was 0.874 ± 0.073.
With GGACUUGGAUACUAUACAACCUACUACCUCA the “pre-steady-state target cleavage rate” value was 1.78 ± 0.11.
For GCUCUGCAUACUAUACAACCUACUACCACA, the “pre-steady-state target cleavage rate” value was 1.98 ± 0.18.
GGAGACCAUUCUAUACAACCUACAACCUCA was tested, and the “pre-steady-state target cleavage rate” value was 0.667 ± 0.075.
CCUCUGGAUACUAUACAACCUACUUCCUCA was tested, and the “pre-steady-state target cleavage rate” value was 0.668 ± 0.053.
For GGAGACGAUACUAUACAACCUACUACCGUCA, the “pre-steady-state target cleavage rate” value was 0.443 ± 0.065.
CCUCUGGAUACUAUUCAACCUACAACCUCA was tested, and the “pre-steady-state target cleavage rate” value was 1.62 ± 0.13.
GCUCUCGAUAGUAUACAACCUACUACCUCA was tested, and the “pre-steady-state target cleavage rate” value was 1.95 ± 0.13.
For GGAGAGGAUACAAUACAACCUACUACCUCA, the “pre-steady-state target cleavage rate” value was 1.18 ± 0.063.
For GGACUGGAUACUAUACCACCUACUACCUCA, the “pre-steady-state target cleavage rate” value was 1.17 ± 0.082.
GCACUGGAUUCUAUACAACCUACUACCUCA was tested, and the “pre-steady-state target cleavage rate” value was 1.85 ± 0.096.
For GCUCUGGUUUCUAUACAACCUACUACCUCA, the “pre-steady-state target cleavage rate” value was 2 ± 0.12.
In the case of GCUCUGGAUACUAUACAACCAACUACCACA, the “pre-steady-state target cleavage rate” value is reported as 0.153 ± 0.018.
GGAGACCAUACUAUACAACCUACUACCUACA was tested, and the “pre-steady-state target cleavage rate” value was 1.77 ± 0.18.
GCUCUGGAUACUAUACAACCUACGACCUCA was tested, and the “pre-steady-state target cleavage rate” value was 1.22 ± 0.083.
In the case of GCUCUGGAAACUAUUCAACCUACUACCUCA, the “pre-steady-state target cleavage rate” value is reported as 1.68 ± 0.12.
GGUCUUGGAUACUAUACAACCUACUACCUCA was tested, and the “pre-steady-state target cleavage rate” value was 1.87 ± 0.11.
For GGAGUGGAUACUUUACAACCUACUACCUCA, the “pre-steady-state target cleavage rate” value was 1.53 ± 0.086.
In the case of GGAGACCAAACUAUACAACCUAGUACCUCA, the “pre-steady-state target cleavage rate” value is reported as 0.226 ± 0.033.
For GCUCUGGAUACCUAUACAACCUACUACCUCA, the “pre-steady-state target cleavage rate” value was 1.06 ± 0.08.
GCUCAGGAUACAAUACAACCUACUACCUCA was tested, and the “pre-steady-state target cleavage rate” value was 1.9 ± 0.12.
With GGAGAAGAUACUAUACAACCUACUACCUCA the “pre-steady-state target cleavage rate” value was 2.04 ± 0.11.
With GGACUGGAAACUAUAGAACCUACUACCUCA the “pre-steady-state target cleavage rate” value was 1.13 ± 0.08.
With GCUCUGGUUACAAUACAACCUACUACCUCA the “pre-steady-state target cleavage rate” value was 1.98 ± 0.12.
In the case of GGAGACCAUUCUUUACAACCUACUACCUCA, the “pre-steady-state target cleavage rate” value is reported as 0.387 ± 0.059.
In the case of GGAGAGGAUACUAUACAACCUAGUACCUCA, the “pre-steady-state target cleavage rate” value is reported as 0.145 ± 0.031.
For GGUCUGCUUACUAUACAACCUACUACCUCA, the “pre-steady-state target cleavage rate” value was 1.74 ± 0.12.
In the case of GGAGACCUAUGUAUACAAUCUACUACCUCA, the “pre-steady-state target cleavage rate” value is reported as 0.0144 ± 0.0036.
With CCUCAGCAUACUAUACAACCUACUACCUCA the “pre-steady-state target cleavage rate” value was 2.12 ± 0.13.
With CCACUCGAUACUAUACAACCUACUACCUCA the “pre-steady-state target cleavage rate” value was 2.13 ± 0.14.
With CCUCAGGAUACUAUACAACCUACUAGCUCA the “pre-steady-state target cleavage rate” value was 1.13 ± 0.056.
For CCUCAGGAUACUAAACAACCUACUACCUCA, the “pre-steady-state target cleavage rate” value was 2.07 ± 0.12.
In the case of CCUCUGGAUACUAUAGAACCUACUACCUCA, the “pre-steady-state target cleavage rate” value is reported as 0.664 ± 0.06.
GGUCUGGAUACAAUACUACCUACUACCUCA was tested, and the “pre-steady-state target cleavage rate” value was 1.09 ± 0.092.
In the case of GCUCUGGUUACUAUACAACCUACAACCUCA, the “pre-steady-state target cleavage rate” value is reported as 1.33 ± 0.079.
For CCUCAGGAUUCUAUACAACCUACUACCUCA, the “pre-steady-state target cleavage rate” value was 2.24 ± 0.13.
With GGUCUGGAUACUAUACAACCUACUUACCUCA the “pre-steady-state target cleavage rate” value was 1.23 ± 0.084.
With GCUCUGGAUACUAUACAACCUAAUACCUCA the “pre-steady-state target cleavage rate” value was 1.55 ± 0.12.
For GCUCUGGAUAUUAUACAACCUACUACCUCA, the “pre-steady-state target cleavage rate” value was 2.06 ± 0.11.
GCUCUGAGAUACUAUACAACCUACUACCUCA was tested, and the “pre-steady-state target cleavage rate” value was 2.07 ± 0.12.
GGACUCGAUACAAUACAACCUACUACCUCA was tested, and the “pre-steady-state target cleavage rate” value was 1.46 ± 0.095.
With GGAGACCUUACUAUACAACCUACUACCCCA the “pre-steady-state target cleavage rate” value was 0.956 ± 0.086.
For GCUCUCGAUACUAAACAACCUACUACCUCA, the “pre-steady-state target cleavage rate” value was 1.81 ± 0.12.
For GGACUGGAUGCUAUACAACCUACUACCUCA, the “pre-steady-state target cleavage rate” value was 1.82 ± 0.15.
With GGAGACGAUACAAUACAACCUACUACCUCA the “pre-steady-state target cleavage rate” value was 1.29 ± 0.097.
With GCUCACCAUACUAUACAACCUACUACCUCA the “pre-steady-state target cleavage rate” value was 1.87 ± 0.13.
With CUUCUGGAUACUAUACAACCUACUACCUCA the “pre-steady-state target cleavage rate” value was 1.99 ± 0.11.
For GGAGAGAGAUACUAUACAACCUACUACCUCA, the “pre-steady-state target cleavage rate” value was 2.02 ± 0.12.
With GGAGUCGAUACUAUACAACCUACUACCUCA the “pre-steady-state target cleavage rate” value was 1.47 ± 0.091.
In the case of GCUCAGGAUACUUUACAACCUACUACCUCA, the “pre-steady-state target cleavage rate” value is reported as 1.81 ± 0.11.
For GGUCUGCAUACUAUACAACCUACUACCACA, the “pre-steady-state target cleavage rate” value was 0.7 ± 0.07.
In the case of GGAGAGGGUACUAUACAACCUACUACCUCA, the “pre-steady-state target cleavage rate” value is reported as 1.17 ± 0.051.

From the supplement of paper PMC10338343
